From PubChem
Many of the other results were omitted from the sample, so hits are more common in it than they were.
Dicer processing = inhibitors of human Dicer processing of pre-microRNA. Q9UPY3. AID 1347074. z-score at 25 µM. cat-ELCCA pre-miR-21 Dicer processing, chemiluminescence; stronger effect = higher value. actives 6% (n = 47,000); in the data active = z-score above about 3, passing the limit was not always enough;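 note: higher signal means more uncleaved substrate so more Dicer inhibition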
Of the large screens only hits and unclear results are named; the others gave an inactive call.

O=C(O)C1c2ccccc2Oc2ccccc21	none
COc1cc(SC)ccc1C(=O)N1CCC(Cc2ccccc2)CC1	none
CNC(=O)NC(=O)c1cnccc1C(F)(F)F	none
O=C(O)CN1C(=O)Nc2ccc(Br)cc2C1c1ccccc1 (stereo not drawn)	none
COc1ccc([N+](=O)[O-])c(S(=O)(=O)c2ccccc2)n1	none
COc1ccc(N=Nc2c(O)ccc3ccccc23)cc1	Dicer processing 3.43
Clc1ccc(-n2ncnc2-c2ccc(Br)cc2)cc1	none
COc1cc(O)ccc1C1Nc2ccccc2-c2cc(C)nn21 (stereo not drawn)	none
CCCCC(=O)Nc1nc2ccccc2s1	none
CSc1sc(C(=O)Nc2ccccc2Cl)cc1-c1nc(-c2ccc(Cl)cc2)cs1	none
O=C1NC(c2ccc(OCc3ccccc3)cc2)Nc2sc3c(c21)CCCC3 (stereo not drawn)	Dicer processing 3.59
COc1ccc(C2CC(=O)C3=C(C2)Nc2ccccc2NC3c2ccc(OC)cc2)cc1 (stereo not drawn)	Dicer processing 4.5
CSc1ccc(CN2CCN(S(=O)(=O)c3ccccc3)CC2)cc1	none
c1ccc2oc(NC3=NCN(C4CCCCC4)CN3)nc2c1	none
O=C(c1ccc(N2C(=O)C3CC=C(Cl)CC3C2=O)cc1)N1CCOCC1 (stereo not drawn)	Dicer processing 4.5
O=C(CCCCC(=O)Nc1c(I)cc(I)c(C(=O)O)c1I)Nc1c(I)cc(I)c(C(=O)O)c1I	none
COC(=O)c1ccc(S(=O)(=O)N2CCC(O)CC2)n1C	none
CCOC(=O)c1sc2sc(C(=O)OCC)c(C)c2c1C	none
CC(C)(C)c1nc(S(=O)(=O)c2ccccc2)c(N2CCOCC2)o1	none
Cc1ccc(S(=O)(=O)NCC2CCCO2)cc1-c1nnc2c3ccccc3c(C)nn12 (stereo not drawn)	none
CCN(CC)c1nc2ccccc2c(=O)s1	Dicer processing 3.7
O=C(CSc1nc2ccccc2nc1N1CCOCC1)NCc1cccs1	Dicer processing 3
OC(CN1CCN(C(c2ccccc2)c2ccccc2)CC1)Oc1ccc(Cl)c(Cl)c1 (stereo not drawn)	none
CS(=O)(=O)c1ccc2nc(NC(=O)Cc3ccc(Br)cc3)sc2c1	Dicer processing 5.28
COc1ccc(C=Nc2cccc(NC(=O)c3ccccc3O)c2)cc1	none
O=c1oc(-c2ccco2)cc(-c2ccccc2)c1-c1ccccc1	none
COC(=O)c1scc(S(=O)(=O)C(C)(C)C)c1N	none
CCn1c(N)c(C(=O)NC(C)c2ccccc2)sc1=S (stereo not drawn)	none
CN(C)CCCOc1nn(Cc2ccccc2)c2ccccc12	none
CC1CCCC(C)N1C(=O)c1nn2c(c1Cl)NC(c1cccs1)CC2C(F)(F)F (stereo not drawn)	none
COc1ccc(C2C3=C(CC(C)(C)CC3=O)Nc3cc4c(cc32)OCO4)cc1 (stereo not drawn)	Dicer processing 6.2
Cc1ccc2nc(Cc3ccc(N)cc3)oc2c1	none
CCOC(=O)c1cnc(NNC(=O)c2ccc(F)cc2)nc1C(F)(F)F	none
CCc1ccc(CN2CCN(Cc3cccnc3)CC2)cc1	Dicer processing 3.1
Cc1cc2oc3c(c(=O)c2cc1C)C(c1ccc(O)cc1)N(CCCN(C)C)C3=O (stereo not drawn)	none
Cc1cc2n(n1)C(c1ccccc1O)Nc1c(C)cccc1-2 (stereo not drawn)	Dicer processing 5.17
Cc1cc(C)n2nc(-c3ccccc3)c(Br)c2n1	none
CCN(CC)S(=O)C12CC3CC(CC(C3)C1)C2 (stereo not drawn)	none
COc1ccc(-n2nnnc2-c2c[nH]c3ccc(C)cc23)cc1	none
Cc1cc(Sc2ccc(C(F)(F)F)cc2[N+](=O)[O-])c(Cl)cc1Cl	none
COc1ccccc1C1Nc2ccccc2NC2=C1C(=O)CC(c1cccs1)C2 (stereo not drawn)	none
COc1ccc(Nc2c3c4c(c(Br)ccc4n(C)c2=O)C(=O)c2ccccc2-3)cc1	none
O=C(NC(=S)NN1CCOCC1)c1csc([N+](=O)[O-])c1	none
CCN(CC)CC#Cc1cccc(C)c1	Dicer processing 5.02
O=[N+]([O-])c1cc(-c2cnc3ccccc3n2)ccc1Sc1ccc(Cl)cc1	none
COc1ccc(OCC(=O)Oc2ccc3c(c2)C(C)=CC(C)(C)N3)cc1	none
CC(=O)Nc1sc(C(C)=O)cc1C(=O)O	none
O=C(N/C=C/c1cccs1)NCc1c(Cl)cccc1Cl	none
Cc1cc2n(n1)C(c1sccc1C)Nc1ccccc1-2 (stereo not drawn)	none
CCCCCCSC1=C(C#N)C(=O)NC(CO)S1 (stereo not drawn)	none
COc1ccc(S(=O)(=O)N(C(=O)C(C)C)c2ccc3oc(=O)sc3c2)cc1	none
CC1(C)CC(=O)C2=C(C1)Nc1cc3c(cc1C2c1ccc(F)cc1)OCO3 (stereo not drawn)	none
CCOC(=O)C1CCCN(C(=O)Cn2cnc3c2c(=O)n(C)c(=O)n3C)C1 (stereo not drawn)	Dicer processing 7.17
Cc1ccc(C2CC(C(F)(F)F)n3nc(C(=O)NC4CCCC4)c(Cl)c3N2)cc1 (stereo not drawn)	none
CCOc1cc(C2Nc3ccccc3-c3cc(C)nn32)ccc1O (stereo not drawn)	none
Cc1ccc(S(=O)(=O)N(C(=O)c2cccnc2)c2ccc3oc(=O)sc3c2)cc1	Dicer processing 5
N#CCCn1[nH]c(-c2ccccc2)cc1=O	none
Cc1nn(CC/C(N)=N/OC(=O)c2ccc(Cl)cc2)c(C)c1Oc1ccc(Cl)cc1	none
CC(C)c1nnc(NC(=O)CCCC(=O)O)s1	none
O=c1c(Cc2ccc(Cl)c(Cl)c2)c(-c2ccccc2)sc2ccccc12	none
COc1cccc(Nc2ncc(C#N)c(N)n2)c1	none
NC(=O)c1cccc2c1NC(C(=O)O)C1CC=CC21 (stereo not drawn)	none
CN1C(=O)c2cccc3c(S(=O)(=O)NCCCC(=O)O)ccc1c23	none
CCN(CC)c1ccc(Nc2nc(-c3c(C)nc4ncccn34)cs2)cc1	Dicer processing 4.07
c1ccc2oc(CCCc3nc4ccccc4o3)nc2c1	Dicer processing 5.5
CCCN1C(=O)C(O)(CC(=O)c2ccc(C(C)(C)C)cc2)c2cc(Br)ccc21 (stereo not drawn)	none
O=C(Nc1nnc(C(F)(F)F)s1)c1c(F)cccc1F	none
O=S(=O)(Nc1ccc(Oc2ccc(NS(=O)(=O)c3cccs3)cc2)cc1)c1cccs1	Dicer processing 3.6
Nc1snnc1-c1ccc(C(F)(F)F)cc1	none
CCCCCSc1nnc2c(n1)OC(C)=Nc1ccccc1-2	none
CCCc1cnc(N2CCN(c3ncnc4scc(-c5ccccc5)c34)CC2)nc1	none
Cc1cc(C)nc(SCC(=O)Nc2ncccn2)n1	none
CN(C)c1ccc(-c2nc3n(n2)C(c2cccnc2)C2=C(CC(C)(C)CC2=O)N3)cc1 (stereo not drawn)	none
Cn1c(NCCO)nc2c1c(=O)n(Cc1ccccc1)c(=O)n2C	none
Cc1cc(C(=O)NNCc2ccccc2)no1	none
COCCOC(=O)C1=C(C)N=C2SCCC(=O)N2C1c1ccc(OC)c(OC)c1 (stereo not drawn)	none
Cc1ccc2cc(C)c(NCCO)nc2c1	none
COC(=O)c1ccc(COCOCc2ccc(C(=O)OC)o2)o1	none
Cc1ccc(C2=NC(C(F)(F)F)(C(F)(F)F)N=C(N(C)C)O2)cc1	Dicer processing 3.72
C#CCC1(Cc2c(F)cccc2Cl)C(C)=NN=C1C	none
CCOc1ccc(NC2CC(=O)N(c3ccc(N4CCOCC4)cc3)C2=O)cc1 (stereo not drawn)	none
CC1(C)CC(=O)C2=C(C1)Nc1nc(C(F)(F)F)nn1C2c1ccccc1 (stereo not drawn)	none
CCCc1nnc(N2C(=O)c3oc4ccc(F)cc4c(=O)c3C2c2ccc(F)cc2)s1 (stereo not drawn)	none
Cn1c(CNC(=O)OC(C)(C)C)nnc1SCC(=O)Nc1ccccc1	none
O=[N+]([O-])c1cccnc1Oc1ccc(OCc2ccccc2)cc1	none
Cc1c(C(=O)/C=C/N(C)C)sc2ccccc12	none
Cc1[nH]c2ccccc2c1C1(O)C(=O)N(Cc2ccc3c(c2)OCO3)c2ccccc21 (stereo not drawn)	Dicer processing 3.9
COC(=O)c1sc2cc(-c3ccc(F)cc3)sc2c1C	Dicer processing 3.8
O=C1C(=O)N(c2cccnc2)C(c2ccc(O)cc2)/C1=C(\O)c1ccc(Cl)cc1 (stereo not drawn)	none
CSc1nnc(SC)n1/N=C(/N)c1cccc(C(F)(F)F)c1	none
CCOC(=O)c1csc(N/N=C2\CCCc3cc(OC)ccc32)n1	none
O=C(Nc1ccccc1)OCc1cccc(COC(=O)Nc2ccccc2)c1F	none
Oc1cccc(Nc2nc(-c3cccnc3)cs2)c1	none
CC1=C(C(=O)OCCc2ccccc2)C(c2ccccn2)C2=C(CCCC2=O)N1 (stereo not drawn)	none
CN(C)/C=N/S(=O)(=O)c1ccc(Cl)c(Cl)c1	none
